Sampled rows, rich in hits. Any-hit rate of the full collection: about 11%.
MCF10A rereplic: induces DNA re-replication in MCF 10a normal breast cells; MCF 10A DNA re-replication, Hoechst nuclear intensity, 48 h; AID 624296; actives 2.9% (n = 350,000); Potency, µM (series often up to 46.1 µM), for inactives: at the top dose activity, positive = re-replication, actives largely listed as activators; further: potency means the concentration at half of the fitted maximal effect; % of control where 0% means no effect; nearly all actives have a fitted effect of over 50% in size
Gal4-VP16 FLuc: Gal4-VP16 reporter inhibition counter-screen | Drosophila S2 Gal4-VP16 UAS-luciferase, luminescence, 20 h | actives 3.5% (n = 310,000) | AID 2546 | Potency, µM (top dose mostly 53.6 µM), for inactives: at the top dose activity, negative = inhibition, usual class: inhibitors;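 further: Gal4-VP16 expression switched on by copper sulfate through the metallothionein promoter; potency means the concentration at half of the fitted maximal effect; on the % scale 0 is the no-effect control and ±100 the full control effect; nearly all actives have a fitted effect of over 50% in size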
IL1B secr inh: blocks inflammasome-driven IL-1 beta release | AID 743279 | THP-1 LPS/ATP IL-1B secretion, AlphaLISA, 16 h; active compounds read low | activity change, % at 57.5 µM | actives 4.7% (n = 360,000); in the data active means activity change below about -50%; inconclusive means mostly about -30% to -49%; further: on the % scale 0 is the no-effect control and ±100 the full control effect
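THP-1 cells pretreated 1 hr with compounds (up to 57.5 uM final), then stimulated with LPS (250 ng/mL final) plus ATP (1.25 mM final); secreted IL-1B measured by AlphaLISA after 16 hr, decreased signal indicating inhibition.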
SW480 rereplic: DNA re-replication induction in SW480 cells; SW480 DNA re-replication, Hoechst DNA content imaging, 48 h; Potency, µM (doses to about 46.1 µM), inactives show top-dose re-replication activation, most hits filed as activators; actives 1.8% (n = 340,000); further: potency means the concentration at half of the fitted maximal effect; % of control where 0% means no effect; nearly all actives have a fitted effect of over 55% in size
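Quantitative HTS format with DMSO vehicle controls; 48 hr drug incubation at 37 C, then 40 min Hoechst staining and scanning imager measurement at 405 nm excitation.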
RORg inh: blocks mouse ROR gamma transcriptional activity; Potency, µM (titrated, usually from 53.6 µM), inactives show at the top dose activity change, negative = inhibition, most hits filed as inhibitors; Drosophila S2 Gal4-RORgamma UAS-luciferase reporter, 20 h; actives 5.4% (n = 310,000); P51450; further: potency means the concentration at half of the fitted maximal effect; on the % scale 0 is the no-effect control and ±100 the full control effect; nearly all actives have a fitted effect of over 60% in size
Target sequence (P51450 whole entry, looked up, the tested form may be a part): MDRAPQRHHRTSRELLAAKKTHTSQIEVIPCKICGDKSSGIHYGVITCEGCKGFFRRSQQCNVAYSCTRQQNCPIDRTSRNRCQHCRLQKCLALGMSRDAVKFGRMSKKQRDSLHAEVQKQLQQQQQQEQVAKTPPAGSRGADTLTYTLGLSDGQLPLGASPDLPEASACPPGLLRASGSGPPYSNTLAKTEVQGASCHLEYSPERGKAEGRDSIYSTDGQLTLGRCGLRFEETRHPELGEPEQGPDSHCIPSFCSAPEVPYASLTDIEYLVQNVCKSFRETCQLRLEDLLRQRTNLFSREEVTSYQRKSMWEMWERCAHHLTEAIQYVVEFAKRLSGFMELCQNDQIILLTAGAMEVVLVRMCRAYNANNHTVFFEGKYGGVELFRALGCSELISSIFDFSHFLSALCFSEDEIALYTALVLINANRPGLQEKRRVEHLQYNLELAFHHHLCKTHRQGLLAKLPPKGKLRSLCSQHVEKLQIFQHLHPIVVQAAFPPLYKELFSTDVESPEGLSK
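Schneider cells (Drosophila), stable Gal4 DBD–ROR gamma + UAS-luc; 1 hr cmpd preincubation; Cu2+ induction 700 uM final; 20 hr ambient; luminescence.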
Starred values were filed as active, the others as inactive; ? = inconclusive; / = not tested or not shown; [ ] = another dose, or the depositor's remark. Unless noted, the call rests on the fitted dose curve; in most records, active means well fitted curve in the direction sought with a large enough effect; inconclusive means small, poorly fitted or top-dose-only effect, or another doubt; inactive means no such curve, though single readings can be large; an effect the other way counts as inactive or inconclusive.

SMILES	MCF10A rereplic	Gal4-VP16 FLuc	IL1B secr inh	SW480 rereplic	RORg inh
CSCCC(C(=O)NC1CCCC1)n1c(C2CC2)nc2ccccc21 (stereo not given)	/	/	-21.9	/	/
COC(=O)c1ccc(/C=C2/SC(=S)N(CCC(=O)NCCCN3CCOCC3)C2=O)cc1	?	6.1%	-56.6*	0.5%	8.3%
O=C(Nc1nc2ccccc2[nH]1)c1ccc(Br)o1	?	?	15.0	26.2%	7.08µM*
COC(=O)c1ccc2nc(-c3ccc(OC)c(OC)c3)c(Cc3cccc(F)c3)n2c1	/	/	18.3	/	/
CC1SC(c2ccc(F)cc2)N(CCc2ccccc2)C1=O (stereo not given)	?	4.5%	-5.0	?	-2.1%
COC1=C(C)C(=O)C2=C(C1=O)C1C3CC4=C(C(=O)C(OC)=C(C)C4=O)C(CNC(=O)C(C)=O)N3C(C#N)C(C2)N1C (stereo not given)	?	/	-98.5*	?	/
Cc1nc2ccccc2n1CC(=O)NCCN1CCOCC1	1.6%	3.2%	15.8	-7.5%	-8.7%
O=C(CCC1CCCC1)Nc1cc(C(F)(F)F)ccc1N1CCOCC1	-8.5%	/	-2.5	3.66µM*	/
CNC(=O)/C=C1\NC(C)(C)Cc2c1ccc1ccccc21	?	5.4%	-67.2*	?	-16.0%
C=CCCCCCCCCC(=O)O	-2.3%	6.6%	/	-8.8%	0.6%
O=c1c2ccccc2nc2c3ccccc3c(Cl)nn12	/	3.0%	/	/	?
O=S(=O)(/N=C/c1ccccc1O)c1cccs1	-1.0%	-3.6%	18.7	-3.8%	-0.8%
Cc1cc(O)cc(O)c1C(=O)OC1(C)C(=O)C=C2C=C(/C=C/C(=O)O)OC=C2C1=O (stereo not given)	/	-10.1%	/	/	-5.2%
COc1ccc(CCN2C(=O)COc3ccccc3C2C(=O)Nc2c(C)cccc2C)cc1OC (stereo not given)	/	/	32.1	/	/
c1ccc(-c2noc(C34CC5CC(CC(C5)C3)C4)n2)cc1	11.6µM*	-22.7%	38.2	-1.7%	?
Cc1ccccc1OCC(=O)N/N=C/c1ccc(N2CCOCC2)o1	?	6.31µM*	?	?	14.1µM*
COc1c(Cl)ccc(Cl)c1C(=O)NC(=S)N1CCOCC1	-0.2%	11.2µM*	8.5	-6.6%	3.55µM*
Cc1ccc2nc3c(cc(C(=O)NCc4ccco4)c(=N)n3Cc3ccco3)c(=O)n2c1	?	-0.1%	6.1	23.8%	-12.3%
COc1ccc(-c2cc(C(=O)Nc3ccccc3O)c3ccccc3n2)cc1OC	9.8%	4.9%	20.9	?	14.5%
CCOc1ccc(S(=O)(=O)Nc2ccc3c(c2)n(C)c(=O)n3C)cc1	14.2%	0.1µM*	12.8	-6.0%	?
COC(=O)c1ccc(C(NC(=O)OCc2ccccc2)/C(C)=C/[C@@H](C)C(=O)NCc2nc3ccccc3s2)cc1 (stereo not given in full)	/	-1.1%	/	/	43.5%
COCCn1c(=N)c(C(=O)NCc2ccco2)cc2c(=O)n3ccccc3nc21	10µM*	-0.7%	-15.2	?	-2.8%
Cc1cc(C)c(C)c(S(=O)(=O)N2CCC(C(=O)Nc3ccncc3)CC2)c1C	11.8%	?	-8.0	-3.8%	-16.6%
Cn1cccc1C(=O)N1CCC[C@@]2(CCN(c3ccccc3)C2)C1	/	38.6%	/	/	1.6%
CCc1ccc(N2CC(C(=O)N/N=C/c3cc([N+](=O)[O-])ccc3O)CC2=O)cc1 (stereo not given)	3.7%	10µM*	164.6	1.0%	4.47µM*
SMILES	MCF10A rereplic	Gal4-VP16 FLuc	IL1B secr inh	SW480 rereplic	RORg inh
Cc1ccn2c(NC3CCCC3)c(-c3ccsc3)nc2c1	-18.7%	0.6%	27.0	3.4%	11.2µM*
C=CCOc1ccc(Br)cc1/C=N/O	1.8%	-8.6%	-7.2	-1.6%	19.2%
Cc1ccc(OCc2n[nH]c(=S)n2C2CCCCC2)cc1	?	3.55µM*	37.0	-0.4%	1.41µM*
COc1ccc(C(C)=O)cc1Cn1nc(C)c([N+](=O)[O-])c1C	-0.7%	-5.3%	-12.9	-9.4%	31.8%
CCOc1ccc(C(=O)NC(=S)Nc2ccccc2N2CCCCC2)cc1[N+](=O)[O-]	9.0%	0.501µM*	1.6	6.6%	?
Cc1ccc(Cn2nnc3c(=O)[nH]c(C4CCN(S(=O)(=O)c5ccc(C)cc5)CC4)nc32)cc1	?	-9.4%	?	?	?
CC1=C(/C=C/C(C)=C/C=C/C(C)=C/C(=O)Oc2c(C)c(C)c3c(c2C)CC[C@@](C)(CCC[C@H](C)CCC[C@H](C)CCCC(C)C)O3)C(C)(C)CCC1	13.6%	4.5%	/	5.7%	2.1%
COc1cc(OC)nc(Nc2nc(C(N)Cc3ccc(C(F)(F)F)cc3)cs2)n1 (stereo not given)	/	/	-111.5*	/	/
O=C(N/N=C/C(Br)=C/c1ccccc1)C(O)c1ccccc1 (stereo not given)	3.9%	?	-20.4	21.4%	?
CCOC(=O)C1=C(c2ccccc2)NC(=O)NC1c1cc(Cl)c(O)c(OC)c1 (stereo not given)	-3.9%	2.9%	-1.6	-11.0%	?
Cc1cc(C)[n+](C)n1CC(O)Cn1c2ccccc2c2ccccc21 (stereo not given)	-2.9%	8.8%	-63.5*	-3.7%	7.5%
COc1ccc(CNC(=O)c2cc3c(=O)n4ccccc4nc3n(Cc3cccnc3)c2=N)cc1	?	-2.4%	19.7	18.5%	-14.6%
CCOC(=O)c1cnc2c(C)c(Cl)ccc2c1N1CCN(CC)CC1	?	-8.6%	-81.7*	5.3%	-22.2%
CCC(=O)Nc1nc2ccccc2n1CCN1CCOCC1	0.1%	?	16.8	2.1%	14.1µM*
COc1cc(NC(=O)CSc2nc(C3CC3)nc3ccccc23)cc(OC)c1	?	-2.7%	-15.9	?	-4.9%
Cc1ccc(-c2nnc(SCC(=O)CC(=O)Nc3ccccc3)n2-c2ccccc2)cc1	6.6%	?	-16.5	-1.3%	3.55µM*
CC12CCC(=O)N1C(C(=O)Nc1ccc(F)c(Cl)c1)CS2 (stereo not given)	?	/	-12.9	-12.7%	/
CC(=O)NC(=S)Nc1ccc(S(=O)(=O)N(C)Cc2ccccc2)cc1	?	-11.8%	-26.8	17.3%	-5.4%
COc1ccc(C(=O)NCc2ccccc2)cc1Br	19.5%	5.0%	-6.8	-0.6%	9.8%
Cc1cc(OCC(=O)Nc2c(C(C)C)cccc2C(C)C)no1	/	/	29.6	/	/
CCOC(=O)C1CCN(C(=S)NC(=O)c2cccs2)CC1	0.0%	4.47µM*	31.9	-8.2%	5.62µM*
CCOC(=O)[C@]12CCC=C1N(Cc1ccco1)C(=O)[C@H](CC(=O)NCC1CCCCC1)C2	/	/	-1.1	/	/
COc1cc(S(=O)(=O)NCC2(N3CCCCC3)CCCCC2)ccc1NC(C)=O	2.2%	/	6.9	-26.7%	/
Cc1cccc(OCC(=O)Nc2ccc(N3CCN(C(=O)c4ccco4)CC3)cc2)c1	?	-23.6%	-54.5*	9.3%	32.2%
Cc1ccc(NC(=O)CSc2nc(-c3ccco3)cc(C(F)(F)F)n2)cc1C	1.16µM*	-8.6%	23.9	2.59µM*	?

Bioassay records: PubChem BioAssay, National Center for Advancing Translational Sciences (NCATS)
